# In PubChem BioAssay AID504374 (National Center for Advancing Translational Sciences (NCATS), 2011):
# Where “and” joins values, the source holds several entries; their conditions need not be identical. Equal values may be shown once. Out of some 1,500 compounds screened, about 100 (6.7%) were called active. About 7% were inconclusive and are not listed. The sample holds actives, similar compounds and a random draw of the others, so the mix is not that of the screen. Calls follow the shape of the dose curve; as a rule, active = well fitted inhibition curve with a large enough effect; inconclusive = small, poorly fitted or top-dose-only effect, or effect the other way; inactive = flat fitted curve, though single readings scatter.
# Target: Runt-related transcription factor 1 (Homo sapiens) + Core-binding factor subunit beta (Homo sapiens) (UniProt Q01196+Q13951)
# Experiment: qHTS Assay for Compounds Blocking the Interaction Between CBF-beta and RUNX1 for the Treatment of Acute Myeloid Leukemia: Hit Validation; also: nearly all actives have a fitted effect of over 60% in size
# Conditions: AlphaScreen CBFb-His/RUNX1-biotin binding; series mostly up to 59.8 µM; activity, negative = inhibition: at the top concentration
# In short: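 Compounds were added to a premixed CBF-beta-His/RUNX1-biotin complex (30 nM each, 20 min) for 15 min. Nickel and streptavidin AlphaScreen beads followed for 90 min at room temperature, with emission at 440 nm […].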
# % is scaled to controls: 0 for no effect and ±100 for the full control effect; potency is read from the fitted curve at half-maximal effect.
# Runt-related transcription factor 1 (Homo sapiens) + Core-binding factor subunit beta (Homo sapiens), sequence (Q01196 whole entry, looked up): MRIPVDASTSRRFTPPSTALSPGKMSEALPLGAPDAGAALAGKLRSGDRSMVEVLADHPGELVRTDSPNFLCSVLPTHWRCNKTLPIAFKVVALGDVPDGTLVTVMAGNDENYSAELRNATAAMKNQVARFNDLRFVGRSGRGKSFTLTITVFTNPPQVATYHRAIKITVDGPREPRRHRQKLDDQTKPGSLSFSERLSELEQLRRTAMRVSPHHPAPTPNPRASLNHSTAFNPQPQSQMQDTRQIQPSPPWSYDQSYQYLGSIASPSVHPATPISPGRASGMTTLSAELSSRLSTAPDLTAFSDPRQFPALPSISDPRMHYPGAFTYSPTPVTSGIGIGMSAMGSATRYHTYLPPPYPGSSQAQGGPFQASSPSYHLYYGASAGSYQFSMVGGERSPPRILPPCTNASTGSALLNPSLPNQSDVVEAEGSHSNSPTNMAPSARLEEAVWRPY
# Runt-related transcription factor 1 (Homo sapiens) + Core-binding factor subunit beta (Homo sapiens), sequence (Q13951 whole entry, looked up): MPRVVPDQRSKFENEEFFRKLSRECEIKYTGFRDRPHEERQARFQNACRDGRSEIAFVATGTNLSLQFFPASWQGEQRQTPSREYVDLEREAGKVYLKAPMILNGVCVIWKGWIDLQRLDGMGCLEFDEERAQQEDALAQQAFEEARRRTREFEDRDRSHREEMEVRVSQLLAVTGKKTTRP
SMILES,"activity, negative = inhibition",Potency
CCOC(=O)c1c2c([nH]c(=S)c1C#N)CCCC2,-3.85% (inactive),–
COC(=O)[C@H](CC(C)C)NC(=O)N1CCCCC1C (some centres undefined),-2.71% (inactive),–
COc1cc(C2C(C#N)=C(N)OC3=C2C(=O)CC(C)(C)C3)ccc1OCCN1CCOCC1 (centres undefined),-3.79% (inactive),–
CCOc1ccc(/C=C2\CCc3ccccc3C2=O)cc1,-3.3% (inactive),–
CC1CC(=O)Nc2ccccc2N1S(=O)(=O)c1ccc(Cl)cc1 (centres undefined),-2.41% (inactive),–
Cn1c(-c2ccc3ccccc3n2)[n+](C)c2ccccc21,-16.8% (inactive),–
Cc1onc(-c2c(Cl)cccc2Cl)c1C(=O)Nc1nc(C(C)(C)C)cs1,-1.93% (inactive),–
O=C(N/N=C/c1ccco1)c1cc(C2CC2)[nH]n1,-3.94% (inactive),–
C=CCOc1c(CCC)cc(CCC)cc1C(N)=O,-2.85% (inactive),–
COc1ccc(/C(C)=N/NC(=O)CNC(=O)Cc2ccccc2)c(OC)c1,-10.6% (inactive),–
CSc1nc2cc(S(=O)(=O)N3CCCCC3)ccc2s1,-1.3% (inactive),–
O=c1[nH]nc(N2CCOCC2)c(=O)[nH]1,0.379% (inactive),–
COc1ccc(NC(=O)CSc2ccc(-c3ccccn3)nn2)cc1OC,–,4.47 µM (active)
O=C(N/N=C/c1ccc(Br)s1)c1ccco1,6.4% (inactive),–
CCc1ccccc1NC(=S)N(CCN(C)C)C(C)c1ccccn1 (centres undefined),–,6.12 µM (active)
OCc1ncc(-c2ccccc2)s1,0.332% (inactive),–
CCNC(=O)NC(=O)c1csc([N+](=O)[O-])c1,-0.4% (inactive),–
COc1ccc(CCNC(=S)NCCc2ccc(OC)c(OC)c2)cc1OC,-3.02% (inactive),–
CN1CCN(c2nnc(-c3ccccc3)c(-c3ccccc3)n2)CC1,-0.376% (inactive),–
Cn1c(=O)c2cc3ccccc3nc2n(C)c1=O,0.436% (inactive),–
CCOC(=O)C1CCCN(C(=O)Nc2c(-c3ccccc3)noc2C)C1 (centres undefined),0.758% (inactive),–
COCc1cc(=O)[nH]c2c1c(-c1ccccc1)nn2C,0.43% (inactive),–
CC(=O)Oc1cc2cccc(OC(C)=O)c(=O)c2c(OC(C)=O)c1OC(C)=O,–,1.12 µM (active)
Cc1ccc(S(=O)(=O)NC(=O)Nc2ccc(OC(F)F)cc2)cc1,-0.722% (inactive),–
CCO/C=C1\SC(=S)N(c2ccc(Cl)cc2)C1=O,-14.9% (inactive),–

SMILES,"activity, negative = inhibition",Potency
Cc1cc([N+](=O)[O-])nn1CC(=O)N/N=C/c1ccccc1F,-9.4% (inactive),–
CC(=O)c1c(C)nc(Nc2nc3ccccc3s2)nc1C,10.6% (inactive),–
c1ccc(-c2ccc(-c3ccccn3)s2)nc1,3.74% (inactive),–
O=C(CC1NCCNC1=O)NC1Cc2ccccc2C1 (centres undefined),9.2% (inactive),–
CCOc1ccc(OCc2ccc(C(=O)NN)o2)cc1,-7.39% (inactive),–
Cc1cccc(-c2n[nH]c(=S)n2/N=C/c2ccco2)c1,-6.05% (inactive),–
Cc1ccc(-c2c[n+](CC(=O)Nc3ccccc3C)c3n2CCC3)cc1,-1.35% (inactive),–
O=C(c1ccccc1)c1ccc2c(c1)OCCCO2,6.09% (inactive),–
CC1(C)CC(=O)C2=C(C1)OC(N)=C(C#N)[C@@H]2c1ccccc1[N+](=O)[O-],-5.53% (inactive),–
O=C(CSc1n[nH]c(=O)[nH]c1=O)N1CCCCCC1,-1.59% (inactive),–
c1ccc(CSc2ccc(-c3ccccn3)nn2)nc1,–,2.51 µM (active)
O=C(N/N=C/c1ccc2c(c1)OCCO2)c1ccncc1,-1.01% (inactive),–
c1ccc(-c2n[nH]c(-c3ccccn3)n2)nc1,–,1 µM (active) and 708 nM (active)
C/C(=N\Nc1ccc(C#N)cc1[N+](=O)[O-])c1ccc(O)cc1,-17.7% (inactive),–
Cc1cc(=O)cc2oc3cc(N)c(-c4c(C)cc(O)cc4O)c(C)c3nc1-2,–,8.88 µM (active)
CCN(CCS(=O)(=O)c1ccc(Cl)cc1)C(=O)Nc1ccccc1,-4.65% (inactive),–
CCc1c(-c2ccccc2)[n+](=O)c2c(n1[O-])CCC2,-0.602% (inactive),–
O=[N+]([O-])c1ccccc1CSc1ccccn1,1.85% (inactive),–
Cc1cc(NC(=O)CN2CCCCC2)n(-c2ccccc2)n1,2.06% (inactive),–
Fc1ccccc1/C=N/n1c(-c2cccnc2)n[nH]c1=S,-0.276% (inactive),–
Clc1ccccc1/C=C/c1nc(-c2ccccn2)no1,-23.2% (inactive),–
COc1ccc(/C=N/NC(=O)Cn2ccnc2C)cc1OC,-9.74% (inactive),–
O=C(O)c1nccnc1C(=O)Nc1ccc(S(=O)(=O)N2CCOCC2)cc1,-6.89% (inactive),–
O=C1CSC(=S)N1/N=C/c1ccc(O)c(O)c1O,–,0.562 µM (active)
CCOC(=O)C(=CNNc1c(C)csc1C(=O)OC)C(=O)OCC,-2.1% (inactive),–

SMILES,"activity, negative = inhibition",Potency
O=C1C(CCC(O)c2ccc(F)cc2)C(c2ccc(O)cc2)N1c1ccc(F)cc1 (centres undefined),–,15.8 µM (active)
CC(=O)NCC1(O)CCCC(C)C1 (centres undefined),-8.56% (inactive),–
O=C(O[C@@H]1OC2COC(=O)c3cc(O)c(O)c(O)c3-c3c(cc(O)c(O)c3O)C(=O)O[C@@H]([C@H]1O)[C@@H]2O)c1cc(O)c(O)c(O)c1,–,0.224 µM (active)
CCCN(CCC)C(=O)CC(c1ccccc1)c1ccco1 (centres undefined),12.8% (inactive),–
CC(C)(C)OC(=O)N1Cc2cc3ccccc3nc2C1CO (centres undefined),-2.12% (inactive),–
Cc1nn(-c2ccccc2)c(NC(=O)c2cccs2)c(-c2ccccc2Cl)c1=O,-2.94% (inactive),–
Cc1cc(C)n2nc(N)c(N=Nc3ccccc3)c2n1,-9.08% (inactive),–
Cc1cccc(C)c1NC(=S)N(CCN(C)C)C(C)c1ccccn1 (centres undefined),–,4.86 µM (active)
CCN(CC)c1ccc(/C=N/NC(=O)c2ccco2)c(O)c1,–,31.6 µM (active)
Cc1cc(N2CCOCC2)n2ncc(-c3ccc(Cl)cc3)c2n1,-1.58% (inactive),–
CC(=O)c1cc(C#N)c(SCc2ccccn2)nc1C,-7.25% (inactive),–
CCN(CC)C(=S)SSC(=S)N(CC)CC,–,0.794 µM (active)
COC(=O)[C@H](CCSC)NC(=O)Nc1cc(OC)cc(OC)c1,-12.2% (inactive),–
CCOc1ccc(N2C(=O)CC(NNc3nc4ccccc4s3)C2=O)cc1 (centres undefined),5.71% (inactive),–
Cc1nn(C)cc1/C=N/NC(=O)c1ccco1,-3.8% (inactive),–
COc1ccc(C2=NOC(CNC(=O)c3ccccc3Br)C2)c(OC)c1 (centres undefined),-1.57% (inactive),–
O=C(O)c1ccccc1N/N=C/c1cc(Br)cc(Br)c1O,2.07% (inactive),–
O=C(COc1ccc([N+](=O)[O-])cc1Cl)N1CCOCC1,2.71% (inactive),–
COc1ccc(CCn2cnc3c([nH]c4ccccc43)c2=O)cc1,-4.1% (inactive),–
CCNC(=S)N1N=C2c3ccccc3CCC2C1c1ccc(F)cc1 (centres undefined),7.45% (inactive),–
NC[C@@H](O)c1ccc(O)c(O)c1,–,2.82 µM (active)
CCOc1ccc(NC(=O)Nc2cc(C(C)C)c(O)cc2C)cc1,-2.87% (inactive),–
O=C1CC(Sc2ccc(Cl)cc2)C(=O)N1c1ccc2c(c1)OCCO2 (centres undefined),-12% (inactive),–
Cc1cccc(C)c1NC(=S)N1CCOCC1,0.441% (inactive),–
